From PubChem BioAssay
Unmarked numbers belong to inactive results. No rule for the calls is given here.

Molecular target: Pantothenate synthetase (Mycobacterium tuberculosis (strain ATCC 25618 / H37Rv)) (UniProt P9WIL5)
Test: Coupled enzyme confirmation of inhibitors against recombinant Mtb PanC (AID 375);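 also: 0% = full reaction with vehicle and 100% = no enzyme background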
Conditions: coupled enzyme assay; at 10 µM, active compounds read high

Chain of Pantothenate synthetase (Mycobacterium tuberculosis (strain ATCC 25618 / H37Rv)) (P9WIL5 whole entry, looked up): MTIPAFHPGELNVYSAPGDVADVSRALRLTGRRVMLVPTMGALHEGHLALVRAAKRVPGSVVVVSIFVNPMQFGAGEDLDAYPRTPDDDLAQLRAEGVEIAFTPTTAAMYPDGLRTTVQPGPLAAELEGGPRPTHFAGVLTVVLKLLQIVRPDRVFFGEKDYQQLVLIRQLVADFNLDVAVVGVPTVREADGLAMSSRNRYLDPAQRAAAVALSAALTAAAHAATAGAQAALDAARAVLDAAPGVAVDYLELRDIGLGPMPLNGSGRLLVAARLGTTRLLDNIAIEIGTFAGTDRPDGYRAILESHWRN

**Q.** For `C=CCNC(=O)CSc1nc2sc(C)c(C)c2c(=O)[nH]1`, which inhibition is on record?
**A.** 0%

**Q.** Which inhibition does the source give for `c1ccc(Cn2nnc3c(N4CCCCCC4)ncnc32)cc1` here?
**A.** 7%

**Q.** For `CCOC(=O)c1c(NC(=O)COC(=O)c2c(C)noc2C)sc2c1CCC2`, which inhibition is on record?
**A.** 1%

**Q.** Which inhibition does the source give for `COc1ccc(C(=O)Nc2cccnc2)cc1C(=O)Nc1cccnc1` here?
**A.** 0%

**Q.** Which inhibition does the source give for `Cc1ccc2c(c1)C1CCCC3C1N2CC(=O)N3Cc1ccccc1` (configuration not stated) here?
**A.** 0%

**Q.** For `CC1(CC(=O)O)C(=O)N=C2C=CC=CN21` (configuration not stated), which inhibition is on record?
**A.** 0%

**Q.** With `C1=C(CCNc2ncnc3c2cnn3-c2ccccc2)CCCC1` as the compound, how does the inhibition read?
**A.** 6%

**Q.** For `CCOC(=O)C1CCN(C(C)=C2C(=O)c3ccccc3C2=O)CC1`, which inhibition is on record?
**A.** 2%

**Q.** `CCCCOc1ccccc1C1C(C(N)=O)=C(C)Nc2nnnn21` (configuration not stated) was tested. Which inhibition did it give?
**A.** 0%

**Q.** For `N#Cc1ccc(CSc2nnc(-c3ccccn3)n2-c2ccccc2)cc1`, which inhibition is on record?
**A.** 0%

**Q.** Which inhibition does the source give for `O=C(CN1CCN(c2nc(-c3ccc(Cl)cc3)cs2)CC1)NCc1ccco1` here?
**A.** 4%

**Q.** With `O=C(CN1CCCCCC1)OCCN=C1NS(=O)(=O)c2ccccc21` as the compound, how does the inhibition read?
**A.** 0%

**Q.** For `Cc1ccccc1Cn1ccc(NC(=O)c2cnn3c(C(F)(F)F)cc(-c4ccco4)nc23)n1`, which inhibition is on record?
**A.** 5%

**Q.** Which inhibition does the source give for `CC1(C)NC(=O)N(CC(O)COc2cccc(F)c2)C1=O` (configuration not stated) here?
**A.** 0%

**Q.** Which inhibition does the source give for `NC(=O)NC(c1ccccc1)c1ccccc1F` (configuration not stated) here?
**A.** 3%

**Q.** With `COc1ccc(-c2cn3c(C)c(C(=O)Nc4cc(NC(C)=O)ccc4OC)sc3n2)cc1` as the compound, how does the inhibition read?
**A.** 4%

**Q.** How did the inhibition turn out when `CCc1oc2ccccc2c1C(=O)c1cc(Br)c(O)c(Br)c1` was run?
**A.** 0%
